Results as given in the supplement of paper PMC10849652.
The full data set covers some 7,900 targets. This sample favours those with a hit. About 0.6% of all pairs of compound and target were hits. A number with no mark means an inactive call.

Key:
Experiment in all cases: log2 fold change, soluble protein after heating vs DMSO (PISA); higher = thermal stabilisation; K562 cells, 10 uM, 30 min; active = over 0.2 and 3.5 SD of the protein, either way, in both replicates (recomputed)
[1] = compound: COC1=CC=C(C=C1)CN2C=CC3=C2C=C(C=C3)C(=O)NO
How it was run: (§1)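 K562 cells at 2×10^6 cells/mL were exposed to 10 μM compound for 30 min, then aliquots were heated for 3 min across 48°C-58°C, pooled, and extracted in PBS containing 0.5% NP-40 at 4°C. The supernatant after 21,000xg for 90 min was taken as soluble protein and measured by TMTpro 16plex LC-MS/MS with channel sums equalised. Thermal stability is reported relative to control samples, with values from duplicates. Fold changes are given on a log2 scale.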

filanesib = compound: CON(C)C(=O)N1N=C(c2cc(F)ccc2F)S[C@@]1(CCCN)c1ccccc1 [filanesib]
How it was run: as §1

zotarolimus = compound: CO[C@H]1C[C@@H]2CC[C@@H](C)[C@@](O)(O2)C(=O)C(=O)N2CCCC[C@H]2C(=O)O[C@H]([C@H](C)C[C@@H]2CC[C@H](n3cnnn3)[C@H](OC)C2)CC(=O)[C@H](C)/C=C(\C)[C@@H](O)[C@@H](OC)C(=O)[C@H](C)C[C@H](C)/C=C/C=C/C=C/1C [zotarolimus]
How it was run: as §1

idasanutlin = compound: COc1cc(C(=O)O)ccc1NC(=O)[C@@H]1N[C@@H](CC(C)(C)C)[C@](C#N)(c2ccc(Cl)cc2F)[C@H]1c1cccc(Cl)c1F [idasanutlin]
How it was run: as §1

alisertib = compound: COc1cc(Nc2ncc3c(n2)-c2ccc(Cl)cc2C(c2c(F)cccc2OC)=NC3)ccc1C(=O)O [alisertib]
How it was run: as §1

[2] = compound: COc1cc2nc(-c3cc(F)ccc3O)nc(N[C@@H]3CNC[C@H]3C(C)(C)O)c2cc1OC
How it was run: as §1

gefitinib = compound: COc1cc2ncnc(Nc3ccc(F)c(Cl)c3)c2cc1OCCCN1CCOCC1 [gefitinib]
How it was run: as §1

[3] = compound: COc1cccc2cc(-c3nc([C@H]4CC[C@H](C(=O)O)CC4)n4ncnc(N)c34)[nH]c12
How it was run: as §1

lapatinib = compound: CS(=O)(=O)CCNCc1ccc(-c2ccc3ncnc(Nc4ccc(OCc5cccc(F)c5)c(Cl)c4)c3c2)o1 [lapatinib]
How it was run: as §1

pictilisib = compound: CS(=O)(=O)N1CCN(Cc2cc3nc(-c4cccc5[nH]ncc45)nc(N4CCOCC4)c3s2)CC1 [pictilisib]
How it was run: as §1

UniProt Q00536, sequence (Q00536 whole entry, looked up): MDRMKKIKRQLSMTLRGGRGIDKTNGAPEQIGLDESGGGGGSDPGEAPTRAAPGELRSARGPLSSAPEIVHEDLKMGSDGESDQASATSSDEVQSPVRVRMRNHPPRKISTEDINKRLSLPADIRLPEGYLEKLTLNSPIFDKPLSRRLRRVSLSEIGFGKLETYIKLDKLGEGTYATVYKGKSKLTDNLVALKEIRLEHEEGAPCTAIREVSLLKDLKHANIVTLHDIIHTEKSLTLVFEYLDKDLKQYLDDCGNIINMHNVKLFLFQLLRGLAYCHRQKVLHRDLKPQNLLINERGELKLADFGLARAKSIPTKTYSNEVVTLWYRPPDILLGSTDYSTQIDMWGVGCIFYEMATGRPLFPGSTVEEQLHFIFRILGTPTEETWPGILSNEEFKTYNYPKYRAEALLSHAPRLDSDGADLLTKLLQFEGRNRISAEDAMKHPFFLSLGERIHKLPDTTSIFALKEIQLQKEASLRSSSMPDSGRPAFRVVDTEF
UniProt P51790, sequence (P51790 whole entry, looked up): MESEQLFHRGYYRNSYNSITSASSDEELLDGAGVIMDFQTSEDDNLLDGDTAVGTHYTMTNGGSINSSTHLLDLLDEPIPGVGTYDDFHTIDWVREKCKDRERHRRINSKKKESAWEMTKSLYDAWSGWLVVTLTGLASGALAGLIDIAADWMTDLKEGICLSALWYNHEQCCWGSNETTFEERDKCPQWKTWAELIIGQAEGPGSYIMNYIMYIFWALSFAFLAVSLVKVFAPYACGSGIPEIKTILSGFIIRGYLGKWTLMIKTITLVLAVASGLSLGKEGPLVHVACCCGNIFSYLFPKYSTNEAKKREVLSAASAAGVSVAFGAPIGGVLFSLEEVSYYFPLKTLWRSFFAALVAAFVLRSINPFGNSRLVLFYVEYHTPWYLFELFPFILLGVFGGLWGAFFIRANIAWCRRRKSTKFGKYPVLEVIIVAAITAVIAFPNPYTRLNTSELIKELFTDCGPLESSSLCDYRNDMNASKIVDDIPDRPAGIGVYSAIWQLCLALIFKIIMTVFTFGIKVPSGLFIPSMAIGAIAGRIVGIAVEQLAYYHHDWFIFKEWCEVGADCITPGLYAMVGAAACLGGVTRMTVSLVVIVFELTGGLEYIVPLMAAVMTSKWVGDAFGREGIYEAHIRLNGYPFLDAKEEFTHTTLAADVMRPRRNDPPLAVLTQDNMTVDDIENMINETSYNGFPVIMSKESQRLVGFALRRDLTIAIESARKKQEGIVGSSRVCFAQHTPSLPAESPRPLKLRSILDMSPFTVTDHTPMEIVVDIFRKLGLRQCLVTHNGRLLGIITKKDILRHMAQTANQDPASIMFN
UniProt Q9Y6H1, sequence (Q9Y6H1 whole entry, looked up): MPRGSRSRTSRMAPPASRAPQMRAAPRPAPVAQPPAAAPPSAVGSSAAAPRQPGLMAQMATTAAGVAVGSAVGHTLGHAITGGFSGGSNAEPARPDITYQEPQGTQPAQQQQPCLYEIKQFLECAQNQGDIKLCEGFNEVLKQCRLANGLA
UniProt P08962, sequence (P08962 whole entry, looked up): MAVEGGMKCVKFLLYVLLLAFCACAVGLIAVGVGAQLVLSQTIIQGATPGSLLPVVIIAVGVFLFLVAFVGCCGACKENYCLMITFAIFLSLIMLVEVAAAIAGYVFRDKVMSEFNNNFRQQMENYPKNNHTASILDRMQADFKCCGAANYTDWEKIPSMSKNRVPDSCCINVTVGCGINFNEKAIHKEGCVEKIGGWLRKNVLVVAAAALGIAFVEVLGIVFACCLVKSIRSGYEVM
UniProt P30305, sequence (P30305 whole entry, looked up): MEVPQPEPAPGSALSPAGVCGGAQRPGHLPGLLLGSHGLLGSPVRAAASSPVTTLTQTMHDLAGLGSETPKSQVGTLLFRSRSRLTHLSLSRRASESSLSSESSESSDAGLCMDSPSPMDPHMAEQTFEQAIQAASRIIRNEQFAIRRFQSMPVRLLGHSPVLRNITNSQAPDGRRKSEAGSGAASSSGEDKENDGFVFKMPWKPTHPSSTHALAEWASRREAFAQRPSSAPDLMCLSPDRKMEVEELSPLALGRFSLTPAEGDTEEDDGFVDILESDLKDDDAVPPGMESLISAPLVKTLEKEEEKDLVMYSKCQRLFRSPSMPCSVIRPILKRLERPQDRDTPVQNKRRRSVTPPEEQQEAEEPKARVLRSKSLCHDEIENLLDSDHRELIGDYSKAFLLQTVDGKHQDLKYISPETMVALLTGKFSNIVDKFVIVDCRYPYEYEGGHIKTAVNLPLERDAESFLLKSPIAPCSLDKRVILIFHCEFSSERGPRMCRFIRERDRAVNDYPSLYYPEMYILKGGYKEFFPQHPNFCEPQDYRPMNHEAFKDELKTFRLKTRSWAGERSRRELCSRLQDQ
UniProt P48730, sequence (P48730 whole entry, looked up): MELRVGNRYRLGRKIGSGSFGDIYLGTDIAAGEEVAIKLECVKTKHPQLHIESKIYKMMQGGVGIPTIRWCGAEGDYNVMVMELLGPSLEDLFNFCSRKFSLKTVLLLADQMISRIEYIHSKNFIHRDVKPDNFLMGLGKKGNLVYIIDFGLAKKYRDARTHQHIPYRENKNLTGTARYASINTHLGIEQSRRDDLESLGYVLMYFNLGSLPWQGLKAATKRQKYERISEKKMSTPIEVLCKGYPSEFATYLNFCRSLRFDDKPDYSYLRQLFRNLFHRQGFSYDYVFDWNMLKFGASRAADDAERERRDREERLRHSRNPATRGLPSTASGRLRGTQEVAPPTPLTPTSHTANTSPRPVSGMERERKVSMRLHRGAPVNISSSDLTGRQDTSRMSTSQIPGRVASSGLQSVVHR
UniProt Q14839, sequence (Q14839 whole entry, looked up): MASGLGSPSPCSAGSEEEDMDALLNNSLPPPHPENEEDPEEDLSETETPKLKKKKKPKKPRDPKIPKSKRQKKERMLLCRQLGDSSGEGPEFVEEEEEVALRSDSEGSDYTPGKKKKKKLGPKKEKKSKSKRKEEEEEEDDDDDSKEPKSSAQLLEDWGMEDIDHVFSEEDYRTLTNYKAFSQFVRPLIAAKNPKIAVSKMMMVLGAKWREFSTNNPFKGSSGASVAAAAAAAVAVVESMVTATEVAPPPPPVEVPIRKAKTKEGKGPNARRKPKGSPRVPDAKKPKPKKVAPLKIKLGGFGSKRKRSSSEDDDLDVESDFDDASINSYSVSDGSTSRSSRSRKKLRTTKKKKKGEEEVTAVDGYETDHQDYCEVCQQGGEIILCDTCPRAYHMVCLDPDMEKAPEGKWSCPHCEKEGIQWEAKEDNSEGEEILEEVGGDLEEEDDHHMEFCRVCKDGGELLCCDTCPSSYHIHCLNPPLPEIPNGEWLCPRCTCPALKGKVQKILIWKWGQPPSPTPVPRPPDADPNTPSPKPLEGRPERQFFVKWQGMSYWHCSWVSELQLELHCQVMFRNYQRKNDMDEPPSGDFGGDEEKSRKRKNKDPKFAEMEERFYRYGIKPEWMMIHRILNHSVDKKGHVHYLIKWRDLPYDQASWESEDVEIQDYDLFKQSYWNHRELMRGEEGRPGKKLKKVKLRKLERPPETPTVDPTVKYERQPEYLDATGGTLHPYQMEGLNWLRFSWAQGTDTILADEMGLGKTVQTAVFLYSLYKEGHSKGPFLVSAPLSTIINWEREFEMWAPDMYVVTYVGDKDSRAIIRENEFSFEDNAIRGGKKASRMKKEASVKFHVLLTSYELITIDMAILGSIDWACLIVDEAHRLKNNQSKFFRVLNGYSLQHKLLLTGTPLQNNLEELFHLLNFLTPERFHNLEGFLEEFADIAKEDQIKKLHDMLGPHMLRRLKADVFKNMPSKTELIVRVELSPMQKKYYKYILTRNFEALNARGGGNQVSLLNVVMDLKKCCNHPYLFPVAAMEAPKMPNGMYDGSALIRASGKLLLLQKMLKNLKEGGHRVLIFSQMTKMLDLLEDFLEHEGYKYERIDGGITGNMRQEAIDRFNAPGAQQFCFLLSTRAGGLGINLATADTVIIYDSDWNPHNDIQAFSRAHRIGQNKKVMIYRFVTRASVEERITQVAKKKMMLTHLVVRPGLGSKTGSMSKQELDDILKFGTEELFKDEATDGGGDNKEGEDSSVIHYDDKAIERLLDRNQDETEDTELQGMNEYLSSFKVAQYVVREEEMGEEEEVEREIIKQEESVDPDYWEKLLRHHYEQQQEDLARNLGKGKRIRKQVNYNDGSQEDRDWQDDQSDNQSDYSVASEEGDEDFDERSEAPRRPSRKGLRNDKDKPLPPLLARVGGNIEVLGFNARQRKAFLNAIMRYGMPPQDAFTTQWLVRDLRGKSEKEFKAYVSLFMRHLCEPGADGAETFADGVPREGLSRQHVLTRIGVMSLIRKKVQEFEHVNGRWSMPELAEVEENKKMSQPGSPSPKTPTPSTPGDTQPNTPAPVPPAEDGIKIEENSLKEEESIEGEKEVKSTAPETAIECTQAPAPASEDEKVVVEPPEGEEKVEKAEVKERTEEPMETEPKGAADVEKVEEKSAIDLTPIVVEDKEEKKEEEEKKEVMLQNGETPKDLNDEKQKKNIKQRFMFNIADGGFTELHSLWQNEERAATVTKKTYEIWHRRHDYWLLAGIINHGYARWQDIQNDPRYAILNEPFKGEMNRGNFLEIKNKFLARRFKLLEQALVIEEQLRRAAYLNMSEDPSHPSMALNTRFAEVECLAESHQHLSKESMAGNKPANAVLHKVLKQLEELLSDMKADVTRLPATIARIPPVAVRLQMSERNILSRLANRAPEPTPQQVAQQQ
UniProt P14854, sequence (P14854 whole entry, looked up): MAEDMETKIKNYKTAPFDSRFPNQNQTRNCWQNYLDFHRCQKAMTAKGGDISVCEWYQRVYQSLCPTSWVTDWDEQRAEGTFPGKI
UniProt P11802, sequence (P11802 whole entry, looked up): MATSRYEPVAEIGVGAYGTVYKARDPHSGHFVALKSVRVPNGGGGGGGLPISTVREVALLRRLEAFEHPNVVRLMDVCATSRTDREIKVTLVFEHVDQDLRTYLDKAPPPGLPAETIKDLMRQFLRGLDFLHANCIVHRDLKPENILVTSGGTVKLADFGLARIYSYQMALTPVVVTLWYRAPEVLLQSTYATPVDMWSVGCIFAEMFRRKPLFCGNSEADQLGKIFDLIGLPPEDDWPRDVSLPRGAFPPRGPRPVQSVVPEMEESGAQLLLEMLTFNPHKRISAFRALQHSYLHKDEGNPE

Row | Target | log2 fold change [1] | log2 fold change (filanesib) | log2 fold change (zotarolimus) | log2 fold change (idasanutlin) | log2 fold change (alisertib) | log2 fold change [2] | log2 fold change (gefitinib) | log2 fold change [3] | log2 fold change (lapatinib) | log2 fold change (pictilisib)
1 | CASP2 (UniProt P42575) | 0.122 | -0.02 | 0.047 | -0.067 | -0.019 | -0.245 | -0.082 | 0.072 | -0.323 (active) | 0.069
2 | CHST11 (UniProt Q9NPF2) | 0.153 | 0.016 | 0.061 | -0.016 | -0.248 | -0.19 | -0.013 | 0.012 | 0.297 | -0.025
3 | CDK4 (UniProt P11802) | -0.111 | 0.09 | -0.071 | 0.061 | 0.062 | -0.049 | 0.017 | -0.057 | -0.031 | 
4 | COX6B1 (UniProt P14854) | -0.08 | 0.003 | 0.012 | 0 | 0.007 | 0.045 | 0.036 | 0.019 | -0.026 | 0.002
5 | CHCHD2 (UniProt Q9Y6H1) | 0.101 | 0.026 | -0.024 | -0.457 (active) | 0.053 | -0.002 | -0.028 | -0.155 | -0.024 | 0.031
6 | CLUH (UniProt O75153) | -0.026 | 0.07 | 0.028 | -0.074 | -0.072 | -0.022 | -0.001 | -0.152 | 0.006 | 
7 | CDK16 isoform 2 (UniProt Q00536) | 0.029 | 0.021 | -0.028 | -0.036 | 0.02 | 0.252 | -0.086 | 0.037 | 0.002 | 
8 | CD63 (UniProt P08962) | -0.053 | -0.336 (active) | -0.01 | -0.051 | -0.069 | -0.031 | -0.076 | 0.096 | -0.002 | 0.032
9 | CLCN3 (UniProt P51790) | -0.158 | -0.12 | -0.099 | -0.095 | -0.016 | 0.031 | 0.045 | 0.058 | -0.06 | 
10 | CLASP2 isoform 3 (UniProt O75122) | 0.021 | 0.068 | 0.033 | -0.024 | -0.021 | 0.055 | -0.002 | 0.003 | -0.009 | 
11 | CSNK1D (UniProt P48730) | 0.045 | 0.153 | -0.019 | 0.027 | -0.016 | -0.049 | -0.006 | -0.009 | 0.041 | -0.053
12 | CLSPN (UniProt Q9HAW4) | -0.076 | 0.053 | -0.034 | 0.107 | 0.004 | -0.111 | -0.019 | -0.018 | 0.053 | 
13 | CHD4 isoform 2 (UniProt Q14839) | 0.04 | 0.079 | 0.019 | 0.045 | 0 | -0.099 | 0.055 | -0.097 | 0.013 | -0.028
14 | CDC25B isoform 4 (UniProt P30305) | -0.038 | 0.005 | -0.056 | 0.052 | -0.018 | 0.026 | -0.013 | 0.068 | -0.012 | 0.03
15 | CD81 (UniProt P60033) | -0.051 | 0.049 | 0.003 | -0.014 | -0.007 | 0.008 | 0.043 | 0.052 | -0.032 | 0.138
16 | C22orf39 (UniProt Q6P5X5) | 0.02 | -0.043 | -0.014 | 0.119 | -0.025 | -0.344 | 0.058 | -0.006 | 0.077 | 
